# Of roughly 7,900 targets only a part is listed; those with a hit were picked by preference. About 0.6% of all pairs of compound and target were hits.
# Compound: Cc1ncc(-c2ccnc(Nc3ccc(S(C)(=O)=O)cc3)n2)n1C(C)C
# Assay: log2 fold change, soluble protein after heating vs DMSO (PISA); higher = thermal stabilisation; K562 cells, 10 uM, 30 min; active = over 0.2 and 3.5 SD of the protein, either way, in both replicates (recomputed)
# Summary of the method: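 Aliquots of K562 cells (2×10^6 cells/mL) treated with 10 μM compound for 30 min were heated for 3 min over 48°C-58°C. After pooling and extraction in PBS with 0.5% NP-40 at 4°C, soluble protein from a 21,000xg, 90 min spin was quantified by TMTpro 16plex LC-MS/MS with channel sums equalised. Thermal stability is expressed against control samples, from duplicates, as a log2 fold change.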
# Sequence of UniProt P15260 (P15260 whole entry, looked up): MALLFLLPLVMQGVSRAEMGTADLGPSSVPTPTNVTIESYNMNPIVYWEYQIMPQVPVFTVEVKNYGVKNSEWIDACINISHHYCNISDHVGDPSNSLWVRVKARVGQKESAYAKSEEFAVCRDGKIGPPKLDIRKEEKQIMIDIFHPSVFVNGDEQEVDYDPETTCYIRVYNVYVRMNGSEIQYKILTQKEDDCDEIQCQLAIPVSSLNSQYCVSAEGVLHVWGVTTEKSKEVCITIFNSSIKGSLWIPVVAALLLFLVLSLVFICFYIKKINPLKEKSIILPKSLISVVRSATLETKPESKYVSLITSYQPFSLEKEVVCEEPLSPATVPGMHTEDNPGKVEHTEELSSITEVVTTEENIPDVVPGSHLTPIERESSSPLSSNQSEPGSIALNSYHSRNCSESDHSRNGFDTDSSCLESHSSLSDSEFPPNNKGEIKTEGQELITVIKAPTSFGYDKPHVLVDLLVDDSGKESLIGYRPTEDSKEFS
# Sequence of UniProt Q9BUP3 (Q9BUP3 whole entry, looked up): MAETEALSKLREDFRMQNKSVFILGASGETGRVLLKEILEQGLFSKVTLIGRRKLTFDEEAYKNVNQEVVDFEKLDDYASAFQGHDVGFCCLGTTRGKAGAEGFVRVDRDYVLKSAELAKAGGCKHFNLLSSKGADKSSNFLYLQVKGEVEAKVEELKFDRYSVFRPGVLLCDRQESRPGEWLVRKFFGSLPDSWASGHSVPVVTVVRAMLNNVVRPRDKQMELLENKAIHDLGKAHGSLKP
# Sequence of UniProt P31943 (P31943 whole entry, looked up): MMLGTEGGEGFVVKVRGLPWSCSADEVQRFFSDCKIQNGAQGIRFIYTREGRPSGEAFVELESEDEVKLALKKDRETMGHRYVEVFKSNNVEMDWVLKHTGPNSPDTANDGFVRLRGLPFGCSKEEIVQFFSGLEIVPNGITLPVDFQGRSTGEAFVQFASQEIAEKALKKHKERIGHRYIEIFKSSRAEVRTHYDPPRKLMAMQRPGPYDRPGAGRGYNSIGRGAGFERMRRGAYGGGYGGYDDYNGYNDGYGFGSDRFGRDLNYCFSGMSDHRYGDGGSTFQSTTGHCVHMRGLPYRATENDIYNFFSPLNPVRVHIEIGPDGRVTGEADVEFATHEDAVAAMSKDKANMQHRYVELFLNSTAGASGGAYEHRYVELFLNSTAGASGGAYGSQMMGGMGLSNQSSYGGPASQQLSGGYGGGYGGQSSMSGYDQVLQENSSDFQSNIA
# Sequence of UniProt P08236 (P08236 whole entry, looked up): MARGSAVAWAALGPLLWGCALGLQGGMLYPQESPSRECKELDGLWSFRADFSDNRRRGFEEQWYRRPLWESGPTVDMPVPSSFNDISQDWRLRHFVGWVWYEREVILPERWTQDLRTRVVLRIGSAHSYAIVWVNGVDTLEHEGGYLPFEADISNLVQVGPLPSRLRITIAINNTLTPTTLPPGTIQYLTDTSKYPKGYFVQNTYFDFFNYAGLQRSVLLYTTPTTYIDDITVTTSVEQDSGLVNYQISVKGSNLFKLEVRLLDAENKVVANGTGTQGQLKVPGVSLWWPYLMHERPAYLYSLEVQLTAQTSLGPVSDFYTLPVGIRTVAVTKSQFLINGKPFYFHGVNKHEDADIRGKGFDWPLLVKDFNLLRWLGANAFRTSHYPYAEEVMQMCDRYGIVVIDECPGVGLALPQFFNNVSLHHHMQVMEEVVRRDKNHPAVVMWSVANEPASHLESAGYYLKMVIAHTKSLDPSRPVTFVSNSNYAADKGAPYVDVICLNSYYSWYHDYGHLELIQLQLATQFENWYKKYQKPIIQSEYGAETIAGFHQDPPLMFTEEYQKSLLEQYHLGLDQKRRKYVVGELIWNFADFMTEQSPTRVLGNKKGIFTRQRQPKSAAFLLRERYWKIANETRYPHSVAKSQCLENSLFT
# Sequence of UniProt P78417 (P78417 whole entry, looked up): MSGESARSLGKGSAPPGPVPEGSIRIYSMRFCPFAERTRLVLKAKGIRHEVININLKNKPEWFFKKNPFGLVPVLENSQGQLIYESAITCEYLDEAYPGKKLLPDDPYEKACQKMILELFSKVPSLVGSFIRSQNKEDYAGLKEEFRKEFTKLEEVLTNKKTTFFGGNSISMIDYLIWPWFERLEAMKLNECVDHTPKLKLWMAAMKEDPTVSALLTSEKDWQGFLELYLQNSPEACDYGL
# Sequence of UniProt Q96JB3 (Q96JB3 whole entry, looked up): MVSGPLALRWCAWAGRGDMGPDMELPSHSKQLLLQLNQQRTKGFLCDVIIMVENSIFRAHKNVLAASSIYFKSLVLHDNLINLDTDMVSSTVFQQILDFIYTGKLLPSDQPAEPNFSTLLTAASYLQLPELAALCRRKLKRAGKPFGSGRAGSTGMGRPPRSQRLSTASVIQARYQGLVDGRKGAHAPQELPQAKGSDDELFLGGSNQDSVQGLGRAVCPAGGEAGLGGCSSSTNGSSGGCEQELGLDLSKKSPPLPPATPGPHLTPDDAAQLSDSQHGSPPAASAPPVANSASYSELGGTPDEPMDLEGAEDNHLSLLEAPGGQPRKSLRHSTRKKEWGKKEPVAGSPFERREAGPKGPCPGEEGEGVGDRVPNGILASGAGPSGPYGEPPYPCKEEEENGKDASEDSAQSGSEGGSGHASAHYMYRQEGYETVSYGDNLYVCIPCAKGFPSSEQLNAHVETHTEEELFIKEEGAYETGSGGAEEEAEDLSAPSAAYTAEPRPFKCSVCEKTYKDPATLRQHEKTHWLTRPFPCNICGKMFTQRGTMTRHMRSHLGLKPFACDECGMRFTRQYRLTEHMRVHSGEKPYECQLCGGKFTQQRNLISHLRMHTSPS
# Sequence of UniProt Q12894 (Q12894 whole entry, looked up): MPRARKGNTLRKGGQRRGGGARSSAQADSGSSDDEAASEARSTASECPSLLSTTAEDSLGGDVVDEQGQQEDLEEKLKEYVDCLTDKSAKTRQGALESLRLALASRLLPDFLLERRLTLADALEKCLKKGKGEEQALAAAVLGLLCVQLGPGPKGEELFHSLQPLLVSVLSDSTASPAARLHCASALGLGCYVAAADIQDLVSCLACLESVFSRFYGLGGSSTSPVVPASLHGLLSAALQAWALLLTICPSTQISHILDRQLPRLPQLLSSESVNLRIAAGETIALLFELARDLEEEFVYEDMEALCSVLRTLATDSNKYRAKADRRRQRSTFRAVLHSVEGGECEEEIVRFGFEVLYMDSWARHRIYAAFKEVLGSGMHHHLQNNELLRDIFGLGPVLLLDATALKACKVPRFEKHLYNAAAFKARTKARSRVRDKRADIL
# Sequence of UniProt P49448 (P49448 whole entry, looked up): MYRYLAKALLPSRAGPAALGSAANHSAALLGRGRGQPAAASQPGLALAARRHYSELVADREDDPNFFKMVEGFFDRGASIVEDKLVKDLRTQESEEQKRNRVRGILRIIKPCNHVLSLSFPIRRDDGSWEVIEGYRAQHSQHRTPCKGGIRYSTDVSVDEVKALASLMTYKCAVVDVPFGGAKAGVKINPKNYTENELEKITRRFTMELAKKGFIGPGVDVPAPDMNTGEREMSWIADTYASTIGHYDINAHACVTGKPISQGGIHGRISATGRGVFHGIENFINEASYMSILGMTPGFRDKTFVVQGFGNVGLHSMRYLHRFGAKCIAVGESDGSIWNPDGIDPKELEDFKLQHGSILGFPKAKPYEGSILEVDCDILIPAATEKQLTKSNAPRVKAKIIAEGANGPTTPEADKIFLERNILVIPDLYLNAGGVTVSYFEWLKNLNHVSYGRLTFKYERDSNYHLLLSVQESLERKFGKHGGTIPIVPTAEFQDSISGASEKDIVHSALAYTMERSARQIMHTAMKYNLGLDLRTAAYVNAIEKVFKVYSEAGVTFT
# Sequence of UniProt O43824 (O43824 whole entry, looked up): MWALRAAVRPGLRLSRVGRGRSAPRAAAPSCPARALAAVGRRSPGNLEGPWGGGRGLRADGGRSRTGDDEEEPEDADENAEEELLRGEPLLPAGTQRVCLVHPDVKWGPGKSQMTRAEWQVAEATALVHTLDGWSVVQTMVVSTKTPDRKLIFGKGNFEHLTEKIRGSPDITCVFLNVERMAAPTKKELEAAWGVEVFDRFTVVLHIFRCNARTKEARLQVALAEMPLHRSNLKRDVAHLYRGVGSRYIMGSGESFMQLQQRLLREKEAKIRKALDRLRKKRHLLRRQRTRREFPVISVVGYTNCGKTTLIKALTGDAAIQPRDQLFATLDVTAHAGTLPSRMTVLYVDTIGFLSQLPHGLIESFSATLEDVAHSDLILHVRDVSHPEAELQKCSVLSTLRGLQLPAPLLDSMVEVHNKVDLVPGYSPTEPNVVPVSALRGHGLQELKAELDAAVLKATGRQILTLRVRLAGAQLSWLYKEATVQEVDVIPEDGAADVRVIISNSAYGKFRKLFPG
# Sequence of UniProt Q9BYC5 (Q9BYC5 whole entry, looked up): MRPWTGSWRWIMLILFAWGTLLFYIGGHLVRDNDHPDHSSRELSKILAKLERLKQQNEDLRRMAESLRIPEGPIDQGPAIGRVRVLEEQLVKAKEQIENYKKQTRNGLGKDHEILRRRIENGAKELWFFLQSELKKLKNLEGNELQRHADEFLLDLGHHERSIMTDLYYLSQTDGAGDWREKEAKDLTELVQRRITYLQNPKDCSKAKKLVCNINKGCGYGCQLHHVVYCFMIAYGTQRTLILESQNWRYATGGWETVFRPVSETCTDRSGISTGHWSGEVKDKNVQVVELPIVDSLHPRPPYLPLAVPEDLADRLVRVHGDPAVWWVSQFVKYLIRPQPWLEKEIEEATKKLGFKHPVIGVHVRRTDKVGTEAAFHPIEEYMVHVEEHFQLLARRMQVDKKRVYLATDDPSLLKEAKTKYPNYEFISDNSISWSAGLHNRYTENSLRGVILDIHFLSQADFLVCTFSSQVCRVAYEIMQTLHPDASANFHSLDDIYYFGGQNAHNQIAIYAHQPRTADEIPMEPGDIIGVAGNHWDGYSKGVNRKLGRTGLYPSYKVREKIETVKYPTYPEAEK
# Sequence of UniProt P09105 (P09105 whole entry, looked up): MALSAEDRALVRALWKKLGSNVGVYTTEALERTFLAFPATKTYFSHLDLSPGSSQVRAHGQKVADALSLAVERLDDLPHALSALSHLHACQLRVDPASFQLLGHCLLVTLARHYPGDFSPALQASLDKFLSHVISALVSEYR
row,Target,log2 fold change
1,FDPS (UniProt P14324),-0.027 (inactive)
2,GLUD1 (UniProt P00367),-0.015 (inactive)
3,GLRX3 (UniProt O76003),0.015 (inactive)
4,GTF3A (UniProt Q92664),-0.031 (inactive)
5,GLS (UniProt O94925),0.009 (inactive)
6,GUSB (UniProt P08236),0.117 (inactive)
7,FERMT3 (UniProt Q86UX7),-0.015 (inactive)
8,GSK3A (UniProt P49840),0.383 (active)
9,HLTF (UniProt Q14527),0.015 (inactive)
10,HTATIP2 isoform 3 (UniProt Q9BUP3),-0.002 (inactive)
11,HMGN1 (UniProt P05114),0.019 (inactive)
12,GTPBP6 (UniProt O43824),-0.042 (inactive)
13,HEATR5B (UniProt Q9P2D3),0.072 (inactive)
14,FUCA2 (UniProt Q9BTY2),-0.009 (inactive)
15,GALNT4 (UniProt Q8N4A0),0.042 (inactive)
16,HAT1 (UniProt O14929),-0.025 (inactive)
17,GHDC (UniProt Q8N2G8),-0.011 (inactive)
18,IFNGR1 (UniProt P15260),-0.126 (inactive)

row,Target,log2 fold change
1,HDAC2 (UniProt Q92769),-0.002 (inactive)
2,GALNT11 (UniProt Q8NCW6),0.076 (inactive)
3,HNRNPH1 (UniProt P31943),-0.116 (inactive)
4,GOLPH3 (UniProt Q9H4A6),-0.013 (inactive)
5,HMG20A (UniProt Q9NP66),-0.012 (inactive)
6,FBXO9 (UniProt Q9UK97),-0.113 (inactive)
7,GLUD2 (UniProt P49448),-0.031 (inactive)
8,GTF3C5 isoform 3 (UniProt Q9Y5Q8),-0.137 (inactive)
9,GSTO1 (UniProt P78417),-0.009 (inactive)
10,HECTD1 (UniProt Q9ULT8),-0.022 (inactive)
11,FRA10AC1 isoform 3 (UniProt Q70Z53),0.085 (inactive)
12,HBQ1 (UniProt P09105),-0.043 (inactive)
13,GEMIN5 (UniProt Q8TEQ6),-0.127 (inactive)
14,IFRD2 isoform 2 (UniProt Q12894),0.236 (inactive)
15,HIC2 (UniProt Q96JB3),-0.181 (inactive)
16,GGT7 (UniProt Q9UJ14),-0.03 (inactive)
17,FUT8 (UniProt Q9BYC5),0.054 (inactive)
